# Screens (PubChem)
# PRMT1 inh = PRMT1 methyltransferase inhibitors, primary screen, biochemical, fluorescence polarization; Protein arginine N-methyltransferase 1 (Homo sapiens), Q99873; recombinant PRMT1, activity-based probe fluorescence polarization; inhibition, % at 2.79 µM; 370,000 compounds, 1.3% hits;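 active = inhibition above about 21% made by adding two undisclosed values, limit read from the data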
# UHRF1 binding = UHRF1 methylated DNA binding inhibitors, primary screen, counter-screen for MBD2 inhibitor project, biochemical, TR-FRET, human UHRF1, single concentration; 370,000 compounds, 0.75% hits; UHRF1 binding to methylated oligo; inhibition, % at 4.4 µM;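 also: UHRF1 SRA domain binding a hemimethylated CpG hairpin DNA probe; 0% = median of test compound wells and 100% = reference inhibitor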
# MBD2 inh = inhibitors of MBD2 binding to methylated DNA, primary screen, biochemical, TR-FRET, DNA-binding domain, human. AID 686964, 2013. inhibition, % at 4.4 µM. Methyl-CpG-binding domain protein 2 (Homo sapiens), Q9UBB5. MBD2 binding to methylated oligonucleotide. 370,000 compounds, 0.31% hits; in the data active = inhibition above about 13%
# Target sequence (Q9UBB5 whole entry, looked up, the tested form may be a part): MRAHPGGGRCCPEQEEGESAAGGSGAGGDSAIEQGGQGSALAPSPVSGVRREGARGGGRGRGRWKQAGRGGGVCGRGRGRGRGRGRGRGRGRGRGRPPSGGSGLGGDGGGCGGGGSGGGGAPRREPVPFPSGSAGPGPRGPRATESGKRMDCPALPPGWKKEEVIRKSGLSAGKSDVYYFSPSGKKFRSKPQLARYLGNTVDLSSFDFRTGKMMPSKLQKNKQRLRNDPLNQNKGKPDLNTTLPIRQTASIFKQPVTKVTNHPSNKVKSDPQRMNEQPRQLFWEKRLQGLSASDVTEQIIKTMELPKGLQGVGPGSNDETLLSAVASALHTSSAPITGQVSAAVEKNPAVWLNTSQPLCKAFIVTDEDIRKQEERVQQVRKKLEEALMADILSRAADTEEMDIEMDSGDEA
# LEDGF integ inh = blockers of LEDGF/p75-dependent integrase strand transfer – biochemical, TR-FRET, high throughput, primary screen; HIV-1 integrase (with human LEDGF/p75); TR-FRET IN-LEDGF/p75 DNA integration, Eu/Cy5; 370,000 compounds, 0.64% hits; AID 743269, 2014; inhibition, % at 3.7 µM;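 active = inhibition above the screen-wide mean plus 3 SD, cut at about 13% in these data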;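 also: signal is the Cy5 over europium emission ratio at 671 and 618 nm; 0% = plate median of compound wells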
# UHRF1 DNA bind = UHRF1 methylated DNA binding inhibitors, counter-screen for MBD2 inhibitor project, biochemical, TR-FRET, human UHRF1 | shares compounds with MBD2 inh | UHRF1 binding to methylated oligonucleotide | inhibition, % at 4.4 µM | 1,000 compounds, 25% hits;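 also: UHRF1 SRA domain binding a labeled hemimethylated CpG hairpin DNA; 0% = vehicle only and 100% = reference inhibitor with vehicle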
# MBD2 confirm = inhibitors of MBD2 binding to methylated DNA, confirmation, biochemical, TR-FRET, DNA-binding domain, human | shares compounds with MBD2 inh | TR-FRET MBD2-DBD binding to methylated oligonucleotide | inhibition, % at 4.4 µM | 1,000 compounds, 26% hits | AID 720531, 2013; in the data active = inhibition above about 14%
# Starred values were filed as active, the others as inactive; . = no result shown. This is a sample that favours compounds with a hit; in the whole collection about 2.5% have one here. Rule as the data show it, unless noted: active = inhibition above about 21%; inactive = the rest.
SMILES,PRMT1 inh,UHRF1 binding,MBD2 inh,LEDGF integ inh,UHRF1 DNA bind,MBD2 confirm
O=C(COC(=O)c1ccc[nH]c1=O)NC1CC1,3.6,0.5,11.3,-6.2,.,.
CCOC(=O)c1c(NC(=O)CSc2ccccc2C(=O)O)sc(C)c1C,1.2,-1.4,0.1,1.9,.,.
COc1cccc(-n2c(=O)c3c(C)c(C(=O)N(C)C)sc3n(CC(=O)NCC3CCCO3)c2=O)c1 (configuration not stated),5.6,-1.9,16.4*,-8.4,8.5,3.5
Cn1c(SCC(=O)N/N=C/C=C/c2ccccc2[N+](=O)[O-])nc2ccccc21,-3.4,-0.6,-1.7,-0.3,.,.
COc1ccc(S(=O)(=O)n2ccnc2C)c(C)c1C,-1.7,-0.2,2.1,3.1,.,.
O=C(O)c1ccc(-n2c(-c3ccccc3)n[nH]c2=S)cc1,-1.3,-1.3,-2.0,1.8,.,.
COc1ccc(OC)c(/C(O)=C/C(=O)C(=O)Nc2ccccc2OC)c1,5.1,19.0,14.7*,-0.5,5.6,0.3
CC1(C(=O)NS(=O)(=O)c2ccc(F)cc2F)CCN1C(=O)CCc1ccc(Cl)cc1Cl (configuration not stated),0.8,16.6,26.4*,1.3,8.2,0.8
CCN(C[C@H]1N[C@@](C)(C(=O)OC)[C@H]2C(=O)N(C)C(=O)[C@@H]12)C(=O)Nc1ccc(C(F)(F)F)cc1,8.0,21.6*,14.8*,0.5,8.5,3.5
CN(C)c1ccc(/C=C/C(=O)c2ccccc2)cc1[N+](=O)[O-],-1.9,-5.3,-4.2,1.3,.,.
CC1=NN(c2ccc(F)cc2)C(=O)C1C(c1cccc(O)c1)c1c(C)[nH]n(-c2ccc(F)cc2)c1=O (configuration not stated),1.4,19.0,19.3*,39.0*,1.5,-1.2
COc1ccc(Br)c(C(=O)Nc2nc3ccccc3[nH]2)c1,-5.1,2.0,36.4*,7.0,10.1,2.2
C[C@H](CO)N1C[C@H](C)[C@@H](CN(C)S(=O)(=O)c2cccs2)Oc2c(NC(=O)Nc3ccccc3)cccc2C1=O,1.3,3.5,2.4,-1.6,.,.
O=C(CCC(=O)N(CC(=O)NC1CCCCC1)Cc1cccs1)Nc1nccs1,-1.7,0.1,0.1,2.5,.,.
CC(=O)Nc1sc2c(c1-c1nc3ccccc3s1)CCN(C)C2,17.2,0.8,28.4*,2.1,15.4,41.6*
CCCN1CCS(=O)(=O)N(Cc2cn(Cc3ccc(Cl)cc3)nn2)C(C(=O)OC)C1 (configuration not stated),0.4,8.6,2.5,2.3,.,.
CC(C)c1ccc[n+](-c2nc([O-])sc2C=O)c1,2.9,-1.9,-3.9,1.4,.,.
Cc1noc(C)c1COC(=O)c1ccc(F)c(S(=O)(=O)N2CCOCC2)c1,-2.5,4.3,-4.4,7.4,.,.
N=C1C(c2nc3ccccc3s2)=C(O)CN1NC(=O)c1c[nH]c2ccccc12,2.1,-20.8,15.3*,-0.9,-12.4,21.8*
CCOC(=O)C(Cc1ccc(NC(C)=O)cc1)N1C(=O)c2ccccc2C1=O (configuration not stated),5.8,20.1,17.2*,2.1,1.9,-0.6
Cc1ccc(C)c(NC(=O)C2CC(O)CN2C(=O)Oc2ccccc2)c1 (configuration not stated),5.5,2.0,1.2,-2.4,.,.
CCOc1ccc(NC(=O)Cc2ccc(S(=O)(=O)N3CCCCC3)cc2)cc1OCC,-2.4,-0.3,-6.5,4.3,.,.
CC(=O)OCCNc1cc(SC(C)C)c2nonc2c1[N+](=O)[O-],-5.7,-3.0,-4.0,1.6,.,.
Cc1ccc(C=Nc2ccccc2C(N)=O)o1,4.8,11.0,6.2,-5.8,.,.
CCC(NS(=O)(=O)c1ccc(C)cc1)C(=O)N1CCN(c2ccccn2)CC1 (configuration not stated),-5.0,-1.4,-3.1,1.9,.,.
CCc1ccc(NC(=O)CN(CC(=O)Nc2ccc(CC)cc2)CC(C)O)cc1 (configuration not stated),-2.7,-1.7,-0.8,6.8,.,.
